Shown are actives, neighbours in structure and some others; about 3.3% of the full set was active somewhere.
Sm TGR inh: qHTS Assay for the Inhibitors of Schistosoma Mansoni Peroxiredoxins. 3% of 360,000 active. Potency, µM (titrated, usually from 114 µM), for the others: top-dose activity change, negative = inhibition, hits mostly inhibitors. Schistosoma mansoni thioredoxin glutathione reductase (TGR), Q962Y6. purified TGR, DTNB reduction, TNB absorbance 405 nm; further: nearly all actives have a fitted effect of over 60% in size
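First, TGR (20 nM dispensed) and NADPH were mixed with compound. Second, a 15 min room-temperature incubation followed. Third, further NADPH and then DTNB were added to start the reaction. Finally, TNB absorbance was monitored kinetically.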
AmpC inh no detg: qHTS Inhibitors of AmpC Beta-Lactamase (assay without detergent); AmpC nitrocefin hydrolysis, absorbance 480 nm, 0.0001% Triton; Potency, µM (doses to about 57.1 µM), for inactives: at the top dose activity change, negative = inhibition, usual class: inhibitors; 0.52% of 330,000 active;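 further: plate controls were no compound for no effect and no enzyme for full effect; nearly all actives have a fitted effect of over 20% in size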
Target sequence (P00811 whole entry, looked up): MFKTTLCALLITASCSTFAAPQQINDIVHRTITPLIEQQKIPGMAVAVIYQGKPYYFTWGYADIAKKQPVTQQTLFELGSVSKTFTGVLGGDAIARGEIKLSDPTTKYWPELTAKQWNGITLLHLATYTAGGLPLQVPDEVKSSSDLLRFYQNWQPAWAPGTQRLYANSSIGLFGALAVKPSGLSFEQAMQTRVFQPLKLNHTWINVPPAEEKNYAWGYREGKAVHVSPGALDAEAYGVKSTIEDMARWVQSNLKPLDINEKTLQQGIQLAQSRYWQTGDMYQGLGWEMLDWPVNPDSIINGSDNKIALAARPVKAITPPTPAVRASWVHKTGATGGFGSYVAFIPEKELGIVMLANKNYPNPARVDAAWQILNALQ
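AmpC (5.3 nM in the dispensed reagent) in 20 mM phosphate pH 7.0 with 0.01% (detergent screen) or 0.0001% Triton X-100 was preincubated with compounds for 15 min at room temperature. Nitrocefin was then added from an 800 uM solution, and hydrolysis was followed at 480 nm.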
AmpC detergent: qHTS Inhibitors of AmpC Beta-Lactamase (assay with detergent). P00811. AmpC hydrolysis of nitrocefin, absorbance 480 nm, 0.01% Triton. Potency, µM (top dose mostly 114 µM), without a hit: at the highest dose activity change, negative = inhibition, usual class: inhibitors. 0.041% of 370,000 active;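 further: 0% = no-compound wells and -100% = no-enzyme wells; nearly all actives have a fitted effect of over 25% in size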
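AmpC (5.3 nM in the dispensed reagent) in 20 mM phosphate pH 7.0 with 0.01% (detergent screen) or 0.0001% Triton X-100 was preincubated with compounds for 15 min at room temperature. Nitrocefin was then added from an 800 uM solution, and hydrolysis was followed at 480 nm.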
An asterisk follows results filed as active; ? = inconclusive; . = not tested or not shown; [ ] = another dose, or the depositor's remark. The call rests on the fitted dose curve; in most records, active means well fitted curve in the direction sought with a large enough effect; inconclusive means small, poorly fitted or top-dose-only effect, or another doubt; inactive means no such curve, though single readings can be large; an effect the other way counts as inactive or inconclusive. Unless noted, on the % scale 0 is the no-effect control and ±100 the full control effect; potency means the concentration at half of the fitted maximal effect.

SMILES | Sm TGR inh | AmpC inh no detg | AmpC detergent
O=C(NCCCO)c1ccc2nc(-c3ccco3)c(-c3ccco3)nc2c1 | 2.5µM* | -39%[11.4 µM] | -14%
O=[N+]([O-])c1ccc(C2Oc3ccccc3C3CC(c4ccccc4)=NN32)s1 (stereo not drawn) | 40µM* | -50% | 6%
Cc1ccc(C(=O)CC(=O)COc2ccc(Cl)cc2C)cc1 | -19% | 2.2µM* | ?
CC(=O)c1cccc(NC(=S)NC(=O)c2cccc(Cl)c2)c1 | 40µM* | -27% | -1%
CC1=CCC2C(=O)N(c3nc(C)cc(C)n3)C(=O)C2C1 (stereo not drawn) | 8% | -1% | 2%
C[N+]1(C)C2CC[C@H]1CC(OC(=O)C(CO)c1ccccc1)C2 (stereo partly drawn) | -8% | -17% | ?
O=C(CCc1nnc(C2CCCCC2)o1)N1CCN(c2ccccc2F)CC1 | -28% | 85% | -5%
CCc1ccc(-n2nc(C)c3c(C(=O)Nc4cc(OC)cc(OC)c4)cc(C)nc32)cc1 | 16% | . | 2%
CCc1ccccc1NC(=O)c1noc2c1CC(C(C)(C)C)CC2 (stereo not drawn) | 8% | . | 24%
Cc1ccc(C)n1-c1ccc(C(=O)/C=C/N(C)C)cc1 | 32µM* | -20% | -13%
CCCC1(C(=O)OC)NC(c2ccco2)C2C(=O)N(c3ccc(C)cc3)C(=O)C21 (stereo not drawn) | -28% | 4% | 6%
O=C(CCl)NCc1cc(-c2ccc(Cl)cc2)no1 | 32µM* | 1% | 1%
CCCCS(=O)(=O)c1oc(-c2ccc(F)cc2)nc1S(=O)(=O)c1ccccc1 | 0% | . | -3%
O=C(/C=C/c1ccco1)Nc1ccc(-c2nc3ccccc3[nH]2)cc1 | -18% | 35µM* | -6%
COc1cccc(CN2C(=O)C3(SCC(=O)N3c3cc(C)cc(C)c3)c3ccccc32)c1 (stereo not drawn) | 2% | . | 4%
COc1ccc(C(=O)NC(=S)Nc2ccc(S(=O)(=O)Nc3cc(OC)ncn3)cc2)cc1 | 20µM* | -22% | -6%
COc1ccc(NC(=O)C2CCN(S(=O)(=O)c3ccc4c(c3)CCCC(=O)N4)CC2)c(OC)c1 | -10% | . | 0%
CC(C)COCc1ccc(O)c2ncccc12 | 16µM* | -19% | 10%
CCc1ccc2oc(-c3cccc(NC(=O)c4cc5ccccc5o4)c3)nc2c1 | -4% | . | -1%
CCOc1ccc(N(CC(=O)Nc2ccccc2C(=O)NCc2ccco2)S(C)(=O)=O)cc1 | 3% | -2% | ?
CCOC(=O)c1c(NC(=O)CCl)sc(CN(C)C)c1-c1ccccc1 | 16µM* | -17%[11.4 µM] | -12%
CC(C)C(=O)Nc1nnc2n1CCS2 | -1% | . | -1%
COc1ccc(S(=O)(=O)N2CCOCC2)cc1C(=O)NCC(c1ccco1)N1CCCC1 (stereo not drawn) | -11% | -10% | 0%
Cc1cccc(C)c1OCCCn1c(CCNC(=O)C2CCCCC2)nc2ccccc21 | 14% | . | 15%
C=CCOC(=O)/C=C/C(=O)NC(N)=O | 1.3µM* | -23% | 8%
SMILES | Sm TGR inh | AmpC inh no detg | AmpC detergent
O=C1CC(c2ccco2)CC(O)=C1C=Nc1cc(Cl)cc(Cl)c1 (stereo not drawn) | 18µM* | -43% | 3%
C[n+]1ccccc1/C=C/c1ccc(F)c(F)c1 | -11% | -28% | -22%
O=C(NCC1CCCO1)c1ccc(COc2ccc(F)cc2)o1 (stereo not drawn) | 35µM* | 0% | -4%
COC(=O)CCc1nc2ccccc2nc1OC | 6% | -7% | 4%
C(=C\c1nc2ccccc2[nH]1)/c1ccccc1 | 9% | -36% | -9%
CSc1cccc(NC(=O)CN2C(=O)COc3ccc(S(=O)(=O)N4CCC(C)CC4)cc32)c1 | 3% | . | 18%
O=C(CNC(=O)c1cccc(Br)c1)N/N=C/c1cc(Br)cc(Br)c1O | -18% | 11µM* | 5%
CCCOC(=O)c1ccc(NC(=O)Cn2nnc3sc4c(c3c2=O)CCC(C(C)(C)C)C4)cc1 (stereo not drawn) | 10% | . | 8%
CCOC(=O)c1[nH]c(C)c(CCC(=O)NCc2ccccc2Cl)c1C | 0% | . | 17%
Cc1ccc(N=Nc2ccc(O)c3ncccc23)cc1 | 1% | -9% | -2%
Nc1cc([N+](=O)[O-])ccc1Nc1ccc(O)cc1 | ? | 32µM* | 1%
Cc1cc(Cl)ccc1OCC(=O)N(Cc1ccco1)Cc1ccccc1F | 2% | . | 21%
Cc1ccc(C(=O)N2CCCC(Nc3ccc(F)cc3)C2)cc1C (stereo not drawn) | 79µM* | 120% | 9%
COc1ccc(OC)c(NC(=O)c2csnn2)c1 | 2% | . | 20%
COc1ccc(C2=CC(c3sccc3C)n3nnnc3N2)cc1 (stereo not drawn) | 35µM* | -54% | -15%
COc1cc(C=C2C(=O)OC(c3ccccc3)OC2=O)cc(Br)c1O (stereo not drawn) | -33% | -15% | 1%
CCOC(=O)/C(=N/Nc1ccccc1)N1CCCc2ccccc21 | 7% | 25µM* | 18%
Cc1cccc(C2NC(c3cccc(C)c3)C(C)C(=O)C2C)c1 (stereo not drawn) | -4% | -5% | 4%
COc1cccc(NC(=O)c2cnn(-c3ccccc3)c2-n2cccc2)c1 | 6% | . | 4%
COc1ccc(C(=O)Nc2cc(-c3cccc(C)c3)nn2-c2ccccc2)cc1 | 1% | . | -6%
CC(=O)N(Cc1cccnc1)c1nc2c(C)cc(C)cc2s1 | -1% | . | 0%
COc1cc(NS(=O)(=O)c2ccc(NC(=S)NC(=O)c3ccco3)cc2)ncn1 | 40µM* | -20% | -3%
COc1ccc(S(=O)(=O)Cc2ccc(C(=O)N3CCC(C(N)=O)CC3)o2)cc1 | -19% | -10% | ?
O=C(CSc1nc(=O)[nH]c2c1CCC2)NCc1ccc(Cl)cc1 | 2% | . | 2%
CCOc1ccc(CCNC(=O)c2ccc3c(c2)N(Cc2ccccc2F)C(=O)c2ccccc2S3=O)cc1OCC (stereo not drawn) | 3% | . | -3%
SMILES | Sm TGR inh | AmpC inh no detg | AmpC detergent
COc1ccc(CNC(=O)C(=O)NCC(c2cccs2)S(=O)(=O)c2ccc(C)cc2)cc1 (stereo not drawn) | 40µM* | . | 3%
CCc1ccc(C2C(C#N)=C(N)SC(N)=C2C#N)cc1 | -33% | 8.9µM* | -13%
CCOC(=O)C1CCCN(C(=O)c2ccc3c(c2)sc2nc(-c4cccc(OC)c4)cn23)C1 (stereo not drawn) | -11% | . | 1%
COc1ccc(NC(C)=O)cc1NC(=O)C1(c2cccs2)CCOCC1 | -6% | . | -3%
Cc1ccc(S(=O)(=O)NCC2(c3ccccc3)CCN(C)CC2)cc1 | 0% | -21% | 2%
O=C1CC(c2ccco2)CC(O)=C1C=NCCN1CCNCC1 (stereo not drawn) | 40µM* | 2% | -7%
Cc1ccn2c(Nc3ccc4c(c3)OCCO4)c(-c3ccc(C)o3)nc2c1 | 0% | . | 21%
O=S(=O)(c1ccc(F)cc1)N(Cc1nc(-c2ccc(Cl)cc2)no1)C1CCCCC1 | 6% | . | 19%
Cc1ccc(NS(=O)(=O)c2cnc(N)nc2)c(C)c1 | 0% | . | -6%
CC(OC(=O)CNS(=O)(=O)c1ccc2ccccc2c1)C(=O)N(C)c1ccccc1 (stereo not drawn) | 13% | 73% | 0%
COc1ccccc1CNC(=O)CCCn1c(=O)c2cccn2c2ccccc21 | 8% | . | 18%

Bioassay records: PubChem BioAssay, National Center for Advancing Translational Sciences (NCATS)
